A selection: hits, their analogues and other compounds. The true share with any hit is near 10%.
VDR inhibitor: Inhibitors of the vitamin D receptor (VDR): qHTS; AID 504847, 2011; Vitamin D3 receptor (Homo sapiens), P11473; hit rate 0.93% among 400,000; VDR-SRC2-3 peptide fluorescence polarization, 2 h; Potency, µM, without a hit: max response, negative = inhibition, actives largely listed as inhibitors; also: potency is read from the fitted curve at half-maximal effect
Target sequence (P11473 whole entry, looked up): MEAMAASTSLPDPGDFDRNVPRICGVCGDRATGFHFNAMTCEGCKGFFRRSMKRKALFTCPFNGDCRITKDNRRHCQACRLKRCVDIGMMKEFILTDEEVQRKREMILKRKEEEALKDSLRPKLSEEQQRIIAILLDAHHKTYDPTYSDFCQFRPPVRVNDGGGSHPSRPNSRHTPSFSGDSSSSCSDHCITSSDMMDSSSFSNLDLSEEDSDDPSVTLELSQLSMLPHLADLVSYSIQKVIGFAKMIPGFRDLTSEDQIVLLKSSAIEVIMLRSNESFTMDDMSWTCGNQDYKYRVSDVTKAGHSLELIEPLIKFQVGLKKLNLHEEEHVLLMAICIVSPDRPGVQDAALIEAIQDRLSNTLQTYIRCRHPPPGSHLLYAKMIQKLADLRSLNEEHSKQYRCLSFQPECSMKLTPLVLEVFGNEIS
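Measured by FP: displacement of SRC2-3 coactivator peptide from VDR by library compounds, following a two-hour ambient incubation.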
G9a inh: qHTS Assay for Inhibitors of Histone Lysine Methyltransferase G9a; Histone-lysine N-methyltransferase EHMT2 (Homo sapiens), Q96KQ7; G9a H3K9 monomethylation, AlphaScreen, 2 h; Potency, µM (titrated, usually from 102 µM), inactives show top-dose activity, negative = inhibition, most hits filed as inhibitors; hit rate 8.8% among 350,000; AID 504332, 2011; also: potency is read from the fitted curve at half-maximal effect; nearly all actives have a fitted effect of over 75% in size
Target sequence (Q96KQ7 913-1193 limits assumed): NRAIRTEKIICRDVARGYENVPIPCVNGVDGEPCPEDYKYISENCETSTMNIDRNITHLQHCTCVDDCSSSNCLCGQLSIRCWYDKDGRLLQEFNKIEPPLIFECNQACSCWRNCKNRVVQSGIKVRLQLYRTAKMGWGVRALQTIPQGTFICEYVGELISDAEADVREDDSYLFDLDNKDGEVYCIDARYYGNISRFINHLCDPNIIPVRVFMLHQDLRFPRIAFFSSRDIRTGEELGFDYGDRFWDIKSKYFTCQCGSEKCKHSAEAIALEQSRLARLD
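Readings reflect AlphaScreen signal from monomethyl-H3K9 antibody detection. HMT at 20 nM; substrate b-H3K9 500 nM; cofactor SAM 20 uM; 2 h RT reaction; compounds tested as titrations in qHTS with 15 min preincubation.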
PLK1 PBD inh: qHTS for Inhibitors of PLK1-PDB (polo-like kinase 1 - polo-box domain): Primary Screen. Serine/threonine-protein kinase PLK1 (Homo sapiens), P53350. Plk1 PBD binding of FITC phosphopeptide, fluorescence polarization. Potency, µM, for inactives: max response, negative = inhibition, most hits filed as inhibitors. hit rate 2.8% among 360,000. AID 720504, 2013; also: potency is read from the fitted curve at half-maximal effect; series mostly up to about 57 µM; nearly all actives have a fitted effect of over 65% in size
Sfp inh: qHTS Assay for Inhibitors of Bacillus subtilis Sfp phosphopantetheinyl transferase (PPTase) | Biochemical Sfp PPTase activity, qHTS | Potency, µM, for inactives: largest response in the series, negative = inhibition, usual class: inhibitors | hit rate 3.5% among 310,000 | AID 1490, 2009;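 also: the enzyme is Sfp with the accession as filed and its product quenches rhodamine fluorescence; potency is read from the fitted curve at half-maximal effect; 0% = enzyme reaction without inhibitor and -100% = no enzyme wells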
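Sfp 15 nM + cpd, 15 min RT; start w/ rhodamine-CoA 5 uM, BHQ-2-YbbR 12.5 uM (final); 50 mM Hepes pH 7.6, 10 mM MgCl2, 0.01% NP-40, 0.01% BSA; read 525/598 nm at 0 and 30 min.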
MmCpn inh: Inhibitors of TCP-1 ring complex (TRiC) of Methanococcus maripaludis (MmCpn): qHTS. Chaperonin Mm-Cpn (Methanococcus maripaludis). purified Mm-Cpn ATPase, ADP Transcreener TR-FRET. Potency, µM (series often up to 76.9 µM), for inactives: top-dose activity, negative = inhibition, hits mostly inhibitors. hit rate 0.031% among 330,000; also: potency is read from the fitted curve at half-maximal effect; nearly all actives have a fitted effect of over 80% in size
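ATPase read-out: TR-FRET ADP immunoassay (anti-ADP Eu cryptate vs ADP-d2), ex 320 nm, em 590/665 nm; signal drops as ADP forms. Enzyme 25 nM, ATP 10 uM, 30 min at 37°C after 10 min compound preincubation.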
CCT modulator: High-Throughput Screening for Modulators of Cytosolic Chaperonin Activity | AID 651819, 2012 | hit rate 0.3% among 360,000 | activity change, % (no concentration beside the values), hits read low | purified chaperonin ATPase assay, HTRF ADP detection, 30 min; in the data active = activity change below about -30%
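TRiC at 40 or 20 nM final (batch-dependent) in 30 mM Tris pH 7.4, 100 mM KCl, 5 mM MgCl2, 1 mM DTT, with compound at single 76 uM and 10 uM ATP, 30 min at 37 deg C. ADP detected by HTRF Transcreener, 665/615 ratio.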
* = called active by the depositor; ? = inconclusive; · = no result given; [ ] = dose if it differs, or a comment. Unless noted, calls follow the shape of the dose curve; as a rule, active = well fitted curve in the direction sought with a large enough effect; inconclusive = small, poorly fitted or top-dose-only effect, or another doubt; inactive = no such curve, though single readings can be large; an effect the other way counts as inactive or inconclusive. Unless noted, % is scaled to controls: 0 for no effect and ±100 for the full control effect.

SMILES	VDR inhibitor	G9a inh	PLK1 PBD inh	Sfp inh	MmCpn inh	CCT modulator
C/C(CC(C)C)=N\NS(=O)(=O)c1ccc(C)c([N+](=O)[O-])c1	-21%	32µM*	30µM*	12%	-6%	0
O=c1cc(N2CCCCC2)c(-c2ccccc2)nn1Cc1ccc(Cl)cc1	5%	32%[12.7 µM]	-3%	?	-1%	-1
C=C(C)C(O)/C=C/C=C/c1ccccc1 (configuration not stated)	·	·	·	3%	·	·
Cc1ccc2nc(COc3ccccc3NC(=O)c3ccc(F)cc3)cc(=O)n2c1	5%	5%[59 µM]	·	·	·	·
Cn1c(=O)c2c(nc(CN3CCN(c4ccccc4F)CC3)n2Cc2ccc(F)cc2)n(C)c1=O	-17%	-29%[59 µM]	·	·	·	·
CCOc1ccc(OCCOCCN2CCOCC2)cc1	13%	2µM*	-7%	-16%	-2%	-2
Cc1ccc(C)c(NC(=S)c2ccc3ccccc3n2)c1	-12%	?	3%	10%	-4%	-2
Cc1nn(-c2ccccn2)c2nc(-c3cccs3)cc(C(=O)N3CCOCC3)c12	?	?	12µM*	-8%	-4%	-2
C/C(=N\NC(=O)c1cccs1)c1cccnc1	79µM*	-8%	21µM*	11%	-1%	-3
CC(C1CC1)N(Cc1ccccc1)C(=S)Nc1cccc(C(F)(F)F)c1 (configuration not stated)	-19%	27%[59 µM]	30µM*	-6%	1%	0
COc1ccc(-n2c(=O)c(C)nc3cnc(N4CCNCC4)nc32)cc1	-21%	-4%[12.7 µM]	·	14%	·	·
CN(C)CCOC(=O)CC12CC3CC(C1)CC(CC(=O)OCCN(C)C)(C3)C2	-13%	-3%	-11%	5%	1%	-1
CN(C)c1cc(Cl)c2nonc2c1N	?	40µM*	-18%	89µM*	-3%	0
CN(C)C(=O)c1ccc(-c2nc(NCc3ccccc3)c3ccccc3n2)cc1	-5%	·	·	-6%	·	·
CC(CC(=O)N1CCc2ccccc21)S(=O)(=O)c1ccc2c(c1)NC(=O)CO2 (configuration not stated)	-9%	·	27µM*	9%	2%	-1
COc1ccc(CNS(=O)(=O)c2cc3c(cc2Cl)N(C(C)=O)CCO3)cc1	-5%	7%[59 µM]	·	·	·	·
NC(=O)CSc1ncc2c(n1)-c1ccccc1N(Cc1ccc(Cl)cc1)S2(=O)=O	0%	2%[59 µM]	·	·	·	·
CCOc1ccc(C(=O)Nc2cccc(C(=O)OCc3cc(=O)n4cc(C)sc4n3)c2)cc1	12%	0%[12.7 µM]	·	·	·	·
COc1ccc(S(=O)(=O)Nc2ccc(O)c3ccccc23)cc1	?	?	27µM*	-4%	-8%	1
COc1ccc(CC(=O)Nc2c(C(=O)Nc3ccc(F)cc3)oc3ccccc23)cc1OC	8%	3%[59 µM]	·	·	·	·
O=S(=O)(Nc1ccc2nc(-c3ccc(F)cc3)oc2c1)c1ccccc1	4%	-2%[59 µM]	·	·	·	·
O=c1c2ccccc2n2c(-c3ccccc3F)nnc2n1CCc1ccccc1	10%	-42%[59 µM]	·	·	·	·
O=[N+]([O-])c1ccc(/C=C/C2=NN(c3ccccc3)C(c3ccco3)C2)cc1 (configuration not stated)	16%	22µM*	15%	40µM*	-1%	1
Cc1c(Cl)cccc1-n1ncc(C(=O)NCc2cccs2)c1C1CCN(C(=O)OC(C)(C)C)CC1	11%	-31%[59 µM]	·	·	·	·
Cn1c(=O)c(=O)n(C)c2cc(S(=O)(=O)NCc3ccc(Cl)cc3)ccc21	?	8%	11µM*	19%	-1%	-1
SMILES	VDR inhibitor	G9a inh	PLK1 PBD inh	Sfp inh	MmCpn inh	CCT modulator
O=C1c2ccccc2C(=O)N1OS(=O)(=O)c1ccccc1	·	4µM*	·	10µM*	-3%	·
CC1(C)CC(c2csc(N)n2)CCO1 (configuration not stated)	7%	17%[59 µM]	-12%	13%	-1%[15.4 µM]	-39*
C=C(C(C)=O)C(O)c1ccccc1 (configuration not stated)	-3%	·	·	-19%	·	·
CC(C)(C)C(=O)Nc1ccc(S(=O)(=O)N2CCCC2)cc1	7%	7%	-24%	25%	-1%	2
C/C(=N\NC(=O)c1cccc(N/N=C(\C)c2ccc([N+](=O)[O-])cc2)c1)c1ccc([N+](=O)[O-])cc1	-12%	?	-22%	0%	0%	-3
Cc1ccc(NC(=O)CSc2nnc(-c3ccccc3Br)o2)cc1C	-1%	10µM*	-16%	-6%	1%	-13
Cc1ccc(/C=N/NC(=S)NC2CCS(=O)(=O)C2)cc1 (configuration not stated)	11%	-26%	-1%	?	-1%	-6
Cc1csc(SC(C)C(=O)NCC2CCCO2)n1 (configuration not stated)	0%	40µM*	-9%	·	-1%	5
C=CCOC(=O)C(C(C)=O)C(NC(=O)OC)c1ccco1 (configuration not stated)	·	·	·	26%	·	·
COc1ccc(OC)c(CNC(=O)c2ccc(C)c(NC(=O)c3nsc4ccccc34)c2)c1	3%	-22%[59 µM]	·	·	·	·
CCCCC(=O)NC(=S)NNC(=O)CC	-9%	7.1µM*	-12%	?	1%	0
O=[N+]([O-])/C=C\c1ccc(N2CCOCC2)cc1	25µM*	·	30µM*	·	·	-2
CCOC(=O)c1cc(=O)n(-c2ccc(Cl)cc2C)[nH]1	-8%	13µM*	-4%	-19%	-7%	1
CCOc1ccc(-c2c(C)nn3c(C)c(C(=O)NC(C)c4ccccc4)cnc23)cc1OCC (configuration not stated)	8%	-18%[59 µM]	·	·	·	·
COc1cc(/C=N/Nc2ccc(Cl)nn2)cc(OC)c1O	-2%	16µM*	-3%	50µM*	-3%	0
COc1cc(C(=O)NCC(c2ccc3c(c2)OCO3)N2CCN(C)CC2)cc(OC)c1OC (configuration not stated)	6%	12%[59 µM]	·	·	·	·
